VP16 counter: VP16 counterscreen qHTS for inhibitors of ROR gamma transcriptional activity. Drosophila S2 Gal4-VP16 UAS-luciferase, luminescence, 20 h. Potency, µM (doses to about 53.6 µM), hits mostly inhibitors. 3.5% of 310,000 active. AID 2546, 2010;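 further: Gal4-VP16 expression switched on by copper sulfate through the metallothionein promoter; nearly all actives have a fitted effect of over 50% in size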
RORgamma inh: qHTS for inhibitors of ROR gamma transcriptional activity | Nuclear receptor ROR-gamma (Mus musculus), P51450 | Drosophila S2 Gal4-RORgamma UAS-luciferase reporter, 20 h | Potency, µM (doses to about 53.6 µM), hits mostly inhibitors | 5.4% of 310,000 active; further: nearly all actives have a fitted effect of over 60% in size
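Stably transfected Drosophila Schneider cells are the test system, with ROR gamma fused to Gal4 and luciferase under UAS control; luminescence is read after 20 hr of 700 uM copper sulfate induction at ambient temperature.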
TDP1 inh: qHTS Assay for Inhibitors of Tyrosyl-DNA Phosphodiesterase (TDP1). AID 485290, 2010. Potency, µM (top dose mostly 130 µM), actives largely listed as inhibitors. Tyrosyl-DNA phosphodiesterase 1 (Homo sapiens), Q9NUW8. recombinant TDP1, AlphaScreen DNA substrate cleavage. 0.28% of 350,000 active; further: nearly all actives have a fitted effect of over 40% in size
Target sequence (Q9NUW8 whole entry, looked up): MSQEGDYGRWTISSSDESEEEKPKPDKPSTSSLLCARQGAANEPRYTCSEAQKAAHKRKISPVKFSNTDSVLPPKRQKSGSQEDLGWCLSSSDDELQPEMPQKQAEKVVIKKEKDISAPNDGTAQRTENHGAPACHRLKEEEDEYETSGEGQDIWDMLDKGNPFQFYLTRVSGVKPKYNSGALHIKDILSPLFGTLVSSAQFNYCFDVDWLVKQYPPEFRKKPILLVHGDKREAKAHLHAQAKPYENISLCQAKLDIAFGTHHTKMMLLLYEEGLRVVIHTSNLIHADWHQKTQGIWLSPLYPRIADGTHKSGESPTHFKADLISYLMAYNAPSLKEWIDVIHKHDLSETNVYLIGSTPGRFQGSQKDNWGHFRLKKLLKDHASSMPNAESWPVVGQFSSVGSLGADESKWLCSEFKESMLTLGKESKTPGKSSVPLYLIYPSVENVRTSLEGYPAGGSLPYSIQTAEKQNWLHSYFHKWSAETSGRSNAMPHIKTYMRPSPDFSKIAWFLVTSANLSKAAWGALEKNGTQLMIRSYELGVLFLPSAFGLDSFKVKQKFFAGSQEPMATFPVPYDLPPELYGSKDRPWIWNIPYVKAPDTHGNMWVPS
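Signal: AlphaScreen proximity between streptavidin donor and anti-FITC acceptor beads on intact substrate. Reaction: Tdp1 1 nM, substrate 15 nM final, 5 min RT after 15 min compound preincubation.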
TDP1 cell CPT: qHTS for Inhibitors of human tyrosyl-DNA phosphodiesterase 1 (TDP1): qHTS in cells in presence of CPT. Potency, µM (highest dose often 46.2 µM), most hits filed as inhibitors. chicken DT40 Tdp1-/-;hTDP1 cells + 20 nM CPT, ATP luminescence, 48 h. 12% of 420,000 active; further: nearly all actives have a fitted effect of over 55% in size
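Chicken DT40 Tdp1-/- cells stably complemented with human TDP1 were seeded at 400 cells/well in medium containing 20 nM camptothecin, exposed to pin-transferred compounds, and grown at 37 °C for at least 48 hr. Viability was read as ATP luminescence.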
TDP1 cell noCPT: qHTS for Inhibitors of human tyrosyl-DNA phosphodiesterase 1 (TDP1): qHTS in cells in absence of CPT | Potency, µM (series often up to 46.2 µM), most hits filed as inhibitors | AID 686978, 2013 | DT40 Tdp1-/- hTDP1 cells, no CPT, ATP luminescence, 48 h | 15% of 420,000 active; further: nearly all actives have a fitted effect of over 55% in size
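DT40 Tdp1-/-;hTDP1 cells, no CPT (DMSO vehicle only), 400 cells/well; compounds pin-transferred; ≥48 hr, 37 °C; CellTiter-Glo 30 min RT dark, luminescence read.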
Hits are given with their value; i = inactive; ? = inconclusive; nt = no result given; [ ] = another dose, or the depositor's remark. In the library only some 19% were active in any assay of this set; here they are far more common. The call rests on the fitted dose curve; in most records, active means well fitted curve in the direction sought with a large enough effect; inconclusive means small, poorly fitted or top-dose-only effect, or another doubt; inactive means no such curve, though single readings can be large; an effect the other way counts as inactive or inconclusive.

SMILES	VP16 counter	RORgamma inh	TDP1 inh	TDP1 cell CPT	TDP1 cell noCPT
Cc1cc(C(=O)OCC(=O)NC2CCS(=O)(=O)C2)c2ccccc2n1 (configuration not stated)	i[10 µM]	i	i	i	i
COc1cc(C(=O)OCC(=O)Nc2nnc(-c3ccccc3)o2)cc(OC)c1OC	nt	nt	i[0.505 µM]	i	i
O=C(Nc1ccccc1N1CCCCC1)c1cccs1	i	i	i	i	?
CN(C(=O)/C=C/c1ccc([N+](=O)[O-])s1)c1ccccc1	?	?	i	10µM	5.2µM
COc1cccc(CNC(=O)COc2cccc3c2OC(C)(C)C3)c1	nt	nt	i	i	i
CCOC(=O)c1ccc(NC(=O)CC2C(=O)N(c3ccc(C)cc3)C(=O)N2C2CCCC2)cc1 (configuration not stated)	nt	nt	i	?	21µM
Cc1nc2sc3c(c2c(=O)n1NC(=O)CCBr)CCCC3	i	i	i	18µM	18µM
O=C(COC(=O)c1ccc(NS(=O)(=O)c2cccs2)cc1O)NCc1ccccc1	i	?	i	4.61µM	3.26µM
CCCn1c(N)c(C(=O)CSc2ncnc3sccc23)c(=O)n(C)c1=O	nt	nt	i	?	?
COc1ccc(NC(=O)N(C)C[C@H]2Oc3ccc(NC(=O)CCC(F)(F)F)cc3C(=O)N([C@H](C)CO)C[C@@H]2C)cc1	nt	nt	i	i	i
COc1ccc(/C=N/n2cnnc2SCc2ccc(OC)cc2)cc1	nt	i[0.365 µM]	i	i	i
O=C(NC(=S)NCc1ccccc1)c1ccccc1Br	10µM	8.9µM	nt	i	i
Cc1ccc(CS(=O)(=O)CCC(=O)NCc2ccccn2)cc1	i	i	i	i	i
O=C(CN(c1ccc(Br)cc1)S(=O)(=O)c1ccc(Cl)c([N+](=O)[O-])c1)NCC1CCCO1 (configuration not stated)	nt	nt	nt	16.4µM	?
CCn1nnc(NC(=O)c2ccc(C(C)(C)C)cc2)n1	13µM	13µM	i	i	i
Cc1cccc(NS(=O)(=O)c2cc3c(cc2C)N(C)CCO3)c1	i	i	nt	i	i
COc1ccc(NC(=O)Cn2cc(S(=O)(=O)Cc3ccccc3)c3ccccc32)c(OC)c1	i	i	i	i	i
Cc1cc(=O)n2c3c(c4c(cc13)c(CN(C)C)cc(=O)n4C)OC2	nt	nt	nt	8.2µM	6.5µM
CCCCn1c(CN2CCN(c3ccccc3)CC2)nc2c1c(=O)n(C)c(=O)n2C	6.3µM	i	i	1.5µM	2.3µM
CCN(CCN(C)C)C(=O)C1CCN(S(=O)(=O)c2c(C)noc2/C=C/c2ccccc2F)CC1	?	?	i	2.9µM	4.6µM
O=C1CCSC2(C(=O)N(Cc3ccc(F)cc3)c3ccccc32)N1c1ccc(F)c(F)c1 (configuration not stated)	nt	nt	i	7.31µM	10.3µM
O=C(CN1C(=O)NC2(CCCCCCC2)C1=O)Nc1c(Cl)cccc1Cl	nt	nt	i	i	i
CC1=C(c2ccc(C(C)C)cc2)S(=O)(=O)NC1=NCc1ccc(Cl)cc1	nt	nt	i	?	i
c1ccc(-c2nnc(-c3ccccc3)nn2)cc1	i	i	nt	?	i
Clc1ccc(CSc2nnc(-c3ccccn3)n2Cc2ccco2)c(Cl)c1	?	?	i	?	29µM
SMILES	VP16 counter	RORgamma inh	TDP1 inh	TDP1 cell CPT	TDP1 cell noCPT
CC(=O)c1ccc(N2CCN(C(=O)Cn3c(=S)[nH]c4ncccc4c3=O)CC2)cc1	i	i	i	nt	nt
CCCCOc1ccc(C(O)(CCN2CCOCC2)c2ccccc2)cc1 (configuration not stated)	i	i	nt	?	?
O=C(COC(=O)c1n[nH]c2ccccc12)Nc1ccc(S(=O)(=O)N2CCCC2)cc1	10µM	i	i	23.1µM	20.6µM
O=C(N/N=C/C(Br)=C/c1ccccc1)c1cnccn1	i	?	i	1.6µM	2.3µM
Cc1cc(NC(=O)CCC(=O)N(Cc2ccco2)C(C(=O)NC2CCCC2)c2ccccc2C)no1 (configuration not stated)	i	?	i	23µM	23µM
O=C(C[N+]1(CC(O)c2ccccc2)CCCCC1)c1ccccc1 (configuration not stated)	nt	nt	nt	?	i
O=C(Nc1ccc(Cl)cc1)N[C@H]1CC[C@H](CCn2cc(-c3ccccc3F)nn2)O[C@@H]1CO	nt	nt	nt	8.2µM	9.2µM
CN1CC[n+]2cnc3ccccc3c21	i	i	i	i	i

Source: PubChem BioAssay
